Data on 14 molecules can be found in PubChem BioAssay.

Experiment [1] deals with Wnt5a (protein binding on small-molecule microarray). Nature of the experiment: small molecules binding Wnt5a protein – biophysical, small-molecule microarray, 635/667 nm fluorescence, primary screen (AID 1142).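 Further: fluorescence read at 667 nm with signal to noise per printed feature.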 The note with it: 635 nm fluorescence, higher = more signal.
The nature of experiment [2]: ATP-based viability of Huh7 replicon cells – cell-based, CellTiter-Glo luminescence, basal, 48 h, cytotoxicity control for HCV replication inhibitor project, primary screen (AID 1143).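 Further: Huh7 hepatoma cells carrying a hepatitis C replication reporter with no stimulus; test concentration not given here.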 The note with it: higher = more signal, called active from +8 up or from −8 down. For orientation: In antiviral work, replicon cells carry a viral genome segment that copies itself.
Experiment [3] is described as follows: Pseudomonas biofilm growth suppression – PAO1 strain, BacTiter-Glo luminescence, LB-PBS, primary screen (AID 1144). The note with it: P. aeruginosa PAO1 biofilm, 12 h, higher = more signal.
The nature of experiment [4]: basal CRE-LacZ reporter activity in PC12 – cell-based, unstimulated, primary screen (AID 1145). The following applies: no forskolin, luminescence, 4.5 h, higher = more signal, called active from +8 up or from −8 down.
Experiment [5] in a line: forskolin-driven CRE-LacZ activity in PC12 – cell-based, CRE-LacZ reporter, forskolin-stimulated, primary screen (AID 1146).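 Further: PC12 cells with 6xCRE LacZ reporter stimulated by forskolin 10 µM; beta-galactosidase reporter signal reflecting CREB driven transcription.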 The note with it: luminescence, 4.5 h, higher = more signal, called active from +8 up or from −8 down.
The target of experiment [6] is Streptavidin (Streptomyces avidinii) (UniProt P22629). The experiment can be described thus: compounds binding control protein streptavidin – biophysical, small-molecule microarray, 635/667 nm fluorescence, artefact control for SMM compound annotation, primary screen (AID 1147).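 Further: signal reflects streptavidin binding to arrayed compounds as a control protein.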 The note with it: higher = more signal.
A short description of experiment [7]: probe aInhba binding on compound microarray – biochemical, small-molecule microarray, 635/667 nm fluorescence, primary screen (AID 1148).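 Further: score merges 667nm spot fluorescence with signal-to-noise for antibody binding to printed compounds.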 The following applies: higher = more signal.
The target in experiment [8] is Torsin-1A (Homo sapiens) (UniProt O14656). Nature of the experiment: TOR1A wild-type binding on microarray – cell lysate, small-molecule microarray, lysate, 635/667 nm, primary screen (AID 1149). The note with it: COS7 hTOR1A-WT lysate, 635 nm fluorescence, higher = more signal.
The target is the same in experiment [9]. Nature of the experiment: torsin A mutant lysate binding on microarrays – cell lysate, small-molecule microarray, COS7 lysate, 635/667 nm fluorescence, primary screen (AID 1150).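 Further: score pools 667 nm emission and signal to noise measuring lysate protein binding.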 The note with it: COS7 hTOR1A mutant lysate, 635 nm fluorescence, higher = more signal.
Experiment [10] relates to Sonic hedgehog protein (Shh). Nature of the experiment: Sonic hedgehog microarray binding compounds – biochemical, small-molecule microarray, 635/667 nm fluorescence, primary screen (AID 1151).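 Further: Shh protein binding to compounds spotted on small-molecule microarray slides; score combines spot fluorescence intensity with signal-to-noise across triplicate slides.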 The following applies: 635 nm fluorescence, higher = more signal.

Activity calls are given as the source filed them. Unless noted, how the calls were made is not given here.

Sequence of Torsin-1A (Homo sapiens) (O14656 whole entry, looked up): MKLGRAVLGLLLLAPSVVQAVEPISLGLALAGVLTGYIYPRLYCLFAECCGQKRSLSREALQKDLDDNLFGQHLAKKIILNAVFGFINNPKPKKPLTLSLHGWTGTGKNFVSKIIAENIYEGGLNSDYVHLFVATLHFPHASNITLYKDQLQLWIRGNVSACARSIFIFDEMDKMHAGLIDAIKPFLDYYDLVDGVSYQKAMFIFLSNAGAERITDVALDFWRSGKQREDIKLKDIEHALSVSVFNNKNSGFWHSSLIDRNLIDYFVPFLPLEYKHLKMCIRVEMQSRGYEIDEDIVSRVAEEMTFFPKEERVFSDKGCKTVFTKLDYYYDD
Sequence of Streptavidin (Streptomyces avidinii) (P22629 whole entry, looked up): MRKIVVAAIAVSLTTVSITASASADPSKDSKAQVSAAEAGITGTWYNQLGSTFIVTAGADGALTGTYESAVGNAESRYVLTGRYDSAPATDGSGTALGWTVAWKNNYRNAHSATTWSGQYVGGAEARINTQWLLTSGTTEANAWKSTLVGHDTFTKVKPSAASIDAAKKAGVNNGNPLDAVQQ

For the molecule `CC(C)[Si](C#C[Si](C(C)C)(C(C)C)C(C)C)(O[C@H](c1ccccc1)c1cn(Cc2ccccc2)nn1)C(C)C`, the composite z-score in [1] was -0.0366; in [6], 0.652; in experiment [7] it was -0.016; with Torsin-1A (Homo sapiens) [8] it was 0.412; with Torsin-1A (Homo sapiens) [9], 0.107; in [10] it was 0.558. For the same molecule, the z-score was -0.071 (inactive) in experiment [2], -1.32 (inactive) in experiment [3], -0.752 (inactive) in experiment [4] and -0.166 (inactive) in experiment [5].
On to `O[C@@H](Cc1ccccc1)[C@@H](/C=C/C1CC1)N(CC#Cc1ccccc1)Cc1ccccc1Br`, for which the composite z-score in [1] is -1.03; in [6] it was -0.5; in experiment [7] it was -0.183; with Torsin-1A (Homo sapiens) [8] it was -0.802; in the experiment with Torsin-1A (Homo sapiens) [9], -0.744; in [10] it was -1.5. In addition, the z-score in experiment [2] was -1.72 (inactive); in experiment [3] it was 0.357 (inactive); in experiment [4] it was 2.41 (inactive); in experiment [5], 0.21 (inactive).
As for `CCOC(=O)C1=C[C@@H](C(C)C)N(S(=O)(=O)c2ccc(C)cc2)[C@H]1c1ccc(C(F)(F)F)cc1`, the composite z-score in [1] is 0.418; in experiment [6] it was 0.908; in [7], -0.12; with Torsin-1A (Homo sapiens) [8] it was 0.505; with Torsin-1A (Homo sapiens) [9] it was 0.682; in experiment [10] it was 0.217. In addition, the z-score in [2] is -3.82 (inactive); in experiment [3] it was 0.803 (inactive); in experiment [4], 0.939 (inactive); in experiment [5] it was -1.13 (inactive).
Regarding `O=C1CS(=O)(=O)C(c2cccc([N+](=O)[O-])c2)N1c1ccccc1` (stereo not given), the composite z-score in [1] worked out at 0.388; in experiment [6], 0.392; in experiment [7], 1.03; with Torsin-1A (Homo sapiens) [8], 0.909; with Torsin-1A (Homo sapiens) [9], 0.655; in [10] it was 0.781. Besides, the z-score in experiment [2] was -1.67 (inactive); in experiment [3], -1.16 (inactive); in [4], -0.231 (inactive); in [5] it was -1.44 (inactive).
Take `C[N+](C)(C)CCCC[C@@H]1NC(=O)[C@@H]2C[C@H](C(=O)NCCCCCCN)[C@H](c3cccc(OCCO)c3)N2C1=O`: the composite z-score in experiment [1] was found to be 0.397; in experiment [6], 1.67; in experiment [7], 1.22; in the experiment with Torsin-1A (Homo sapiens) [8] it was 0.85; with Torsin-1A (Homo sapiens) [9], 1.65; in experiment [10], 0.691. The z-score in experiment [2] was 0.279 (inactive); in experiment [3] it was 0.32 (inactive); in experiment [4], 2.84 (inactive); in experiment [5], -0.618 (inactive).
Consider `COC(=O)C1=CC(CCCO)=CC(c2cccs2)N(Cc2cccc(OC(F)(F)F)c2)C=C1C(=O)OC` (stereo not given), for which the composite z-score in [1] was 0.237; in experiment [6], 1.93; in experiment [7] it was -0.0619; with Torsin-1A (Homo sapiens) [8] it was 1; in the experiment with Torsin-1A (Homo sapiens) [9] it was 1.56; in experiment [10], -0.403. Moreover, the z-score is -3.26 (inactive) in experiment [2], 0.759 (inactive) in experiment [3], -0.815 (inactive) in experiment [4] and 0.0187 (inactive) in [5].
With `C=CC[C@]1(C(=O)N2CCCCC2)N=C(c2ccc(OCCCO)cc2)O[C@H]1c1ccccc1CN=[N+]=[N-]`, the composite z-score in experiment [1] is 0.518; in [6] it was 0.997; in experiment [7], 0.121; with Torsin-1A (Homo sapiens) [8], 0.0016; with Torsin-1A (Homo sapiens) [9] it was 0.361; in experiment [10], -0.27. Moreover, the z-score in experiment [2] is -4.07 (inactive); in experiment [3], -1.44 (inactive); in [4], 1.45 (inactive); in experiment [5] it was 1.86 (inactive).
As for `COC(=O)C1(CC(C)C)C=C2C(=C(c3ccccc3)C(=O)C2C)CN1` (stereo not given), the composite z-score was 0.894 in experiment [1]; 0.246 in [6]; 0.613 in experiment [7]; -0.0212 in the experiment with Torsin-1A (Homo sapiens) [8]; 1.3 with Torsin-1A (Homo sapiens) [9]; 1.75 in experiment [10]. In addition, the z-score in [2] is -0.207 (inactive); in experiment [3], 0.279 (inactive); in [4] it was 0.966 (inactive); in experiment [5] it was 1.64 (inactive).
Take `CC1=C2[C@@H](CCc3ccccc3)OB(O)C[C@@H]2[C@@H]2C(=O)N(Cc3ccccc3)C(=O)[C@@H]2C1`: the composite z-score in experiment [1] was 0.0023; in experiment [6], -0.189; in experiment [7], -0.285; with Torsin-1A (Homo sapiens) [8] it was 0.572; with Torsin-1A (Homo sapiens) [9], 0.333; in [10], 0.792. Further, the z-score in [2] was -0.23 (inactive); in experiment [3] it was 0.615 (inactive); in experiment [4], 0.39 (inactive); in [5] it was -0.138 (inactive).
For `O=C1O[C@@H](c2ccccc2)[C@@H](c2ccccc2)N2[C@@H](c3ccc(O)cc3)[C@]3(C(=O)Nc4ccc(C#CCCO)cc43)[C@@H](C(=O)N3CCN(c4ncccn4)CC3)[C@H]12`, the composite z-score is 0.409 in [1]; -0.704 in experiment [6]; 0.0214 in experiment [7]; 0.591 in the experiment with Torsin-1A (Homo sapiens) [8]; 0.967 with Torsin-1A (Homo sapiens) [9]; 2.21 in experiment [10]. For the same molecule, the z-score in experiment [2] was -1.28 (inactive); in experiment [3], -0.622 (inactive); in [4], -0.554 (inactive); in experiment [5], -0.572 (inactive).
Regarding `Cc1ccc(S[C@]2(C(=O)NC(C)C)CC(=O)N(Cc3cc(C(F)(F)F)cc(C(F)(F)F)c3)[C@@H]2c2ccc(CO)cc2)cc1`, the composite z-score in experiment [1] was 0.0368; in experiment [6] it was -1.18; in [7] it was -0.121; with Torsin-1A (Homo sapiens) [8] it was -1.86; with Torsin-1A (Homo sapiens) [9] it was -1.78; in experiment [10], -0.621. Moreover, the z-score in experiment [2] was -0.523 (inactive); in [3] it was 0.0139 (inactive); in experiment [4], 0.0655 (inactive); in [5] it was 0.832 (inactive).
Consider `COC(=O)C1=CC(CCCO)=CC(c2cccs2)N(C)C=C1C(=O)OC` (stereo not given), for which the composite z-score in experiment [1] is -0.149; in experiment [6], 0.0877; in experiment [7], 0.0485; with Torsin-1A (Homo sapiens) [8], -0.186; in the experiment with Torsin-1A (Homo sapiens) [9] it was 1.04; in experiment [10] it was -0.369. Also, the z-score is -0.786 (inactive) in experiment [2], 0.321 (inactive) in experiment [3], -0.285 (inactive) in experiment [4] and -0.217 (inactive) in [5].
With `COc1ccc([Si](C)(C)[C@H]2[C@H](CC(=O)N(CCO)Cc3ccccc3)O[C@@]3(C(=O)N(C)c4c(Br)cc(C)cc43)[C@@H]2C)cc1`, the composite z-score is 0.306 in [1]; 0.527 in [6]; -0.128 in [7]; 2.12 with Torsin-1A (Homo sapiens) [8]; 1.98 with Torsin-1A (Homo sapiens) [9]; 1.72 in [10]. Further, the z-score was -5.69 (inactive) in experiment [2], -1.43 (inactive) in experiment [3], 9.7 (active) in [4] and -2.49 (inactive) in [5].
On to `CCCNC(=O)[C@@]1(Sc2ccc(C)cc2)CC(=O)N(C2Cc3ccccc3C2)[C@@H]1c1ccc(CO)cc1I`, for which the composite z-score in experiment [1] was determined as 0.196; in experiment [6], 0.419; in experiment [7], 0.27; in the experiment with Torsin-1A (Homo sapiens) [8], 0.418; in the experiment with Torsin-1A (Homo sapiens) [9], 0.309; in experiment [10] it was 0.737. Besides, the z-score is -0.812 (inactive) in experiment [2], 0.594 (inactive) in experiment [3], -0.374 (inactive) in [4] and 1.73 (inactive) in experiment [5].
